Legend:
Type in all cases: functional
Plasmodium falciparum [1] = assay: GSK_TCMDC: Inhibition of Plasmodium falciparum 3D7 in whole red blood cells, using parasite LDH activity as an index of growth. Test compounds present at 2uM
Plasmodium falciparum [2] = assay: GSK_TCMDC: Inhibition of Plasmodium falciparum Dd2 in whole red blood cells, using parasite LDH activity as an index of growth. Test compounds present at 2uM
HepG2 = assay: GSK_TCMDC: Percent inhibition of human HepG2 cell line. Test compounds present at 10uM.

Row | Compound | Inhibition (Plasmodium falciparum [1]) | Inhibition (Plasmodium falciparum [2]) | Inhibition (HepG2)
1 | Cl.O=C(Oc1ccc(C2CNCCc3c2cc(OC(=O)c2ccc(O)cc2)c(OC(=O)c2ccc(O)cc2)c3Cl)cc1)c1ccc(O)cc1 (stereo not given) | 90% | 60% | 0%
2 | O=C(Nc1ccc(OC2CCN(Cc3ccsc3)C2)c(Cl)c1)c1ccsc1.O=C(O)C(F)(F)F (stereo not given) | 85% | 70% | 4%
3 | O=C(c1csc(-c2cccnc2)n1)N1CCc2cc3nccc(N4CCN5CCC[C@H]5C4)c3cc21 | 97% | 78% | 0%
4 | CN(C)CCCN(C)C(=O)c1cc2cc(-c3ccccc3)ccc2n1S(=O)(=O)c1ccccc1.Cl | 98% | 66% | 29%
5 | COc1ccc2c(=NN=Cc3cccc(C)n3)cc(-c3ccccc3)[nH]c2c1 | 97% | 25% | 0%
